Source: PubChem BioAssay (National Center for Advancing Translational Sciences (NCATS))
Most compounds without a hit are left out; they make up all but 10% or so of the library.
NPR1 antag – blocks ANP-stimulated signaling of human Npr1 receptor. P16066. HEK293 hNpr1 GloSensor cGMP, ANP-stimulated luminescence. Potency, µM (top dose mostly 46.3 µM), without a hit: at the highest dose activity change, negative = inhibition, hits mostly inhibitors. 1.6% of 76,000 active; calls by dose curve; further: nearly all actives have a fitted effect of over 60% in size
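HEK293 cells stably expressing human Npr1 and cGMP GloSensor pGS-40F, loaded 2 h with 2% GloSensor reagent, given compound 30 min at room temperature. Luminescence read before and 20 min after 0.1 nM hNppA.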
3T3 cytotox – NIH 3T3 cell cytotoxicity; NIH 3T3 viability, CellTiter-Glo ATP luminescence, 48-72 h; Potency, µM (highest dose often 96.7 µM), for inactives: at the highest dose activity change, negative = cytotoxicity, usual class: inhibitors; 4.3% of 94,000 active; AID 1345082; further: nearly all actives have a fitted effect of over 55% in size
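Cytotoxicity is measured as loss of cellular ATP: NIH 3T3 cells (400/well) are exposed to compound for 48 or 72 hr at 37 °C, then CellTiter-Glo luminescence is imaged after 10 min at room temperature.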
FLuc inh – blocks purified firefly luciferase enzyme activity; purified P. pyralis luciferase, luminescence, biochemical; Potency, µM (series often up to 115 µM), actives largely listed as inhibitors; 2.5% of 76,000 active; AID 1347043; further: nearly all actives have a fitted effect of over 65% in size
Target sequence (P08659 whole entry, looked up): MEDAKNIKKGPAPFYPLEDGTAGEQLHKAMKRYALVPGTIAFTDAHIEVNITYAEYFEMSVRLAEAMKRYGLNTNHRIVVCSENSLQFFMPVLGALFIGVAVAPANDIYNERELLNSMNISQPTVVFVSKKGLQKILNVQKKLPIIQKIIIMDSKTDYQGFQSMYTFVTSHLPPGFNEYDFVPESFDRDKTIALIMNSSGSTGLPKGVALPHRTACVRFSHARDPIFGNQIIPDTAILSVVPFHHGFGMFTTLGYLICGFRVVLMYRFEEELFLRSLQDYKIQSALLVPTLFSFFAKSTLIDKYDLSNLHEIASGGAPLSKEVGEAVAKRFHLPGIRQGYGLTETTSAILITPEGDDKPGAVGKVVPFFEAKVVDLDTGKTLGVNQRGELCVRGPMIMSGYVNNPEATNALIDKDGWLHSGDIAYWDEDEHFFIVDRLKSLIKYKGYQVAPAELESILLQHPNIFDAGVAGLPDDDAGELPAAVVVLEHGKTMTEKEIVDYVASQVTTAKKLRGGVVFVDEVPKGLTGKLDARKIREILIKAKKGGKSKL
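Luminescence read by CCD imaging after purified firefly luciferase (10nM final) was added to substrate buffer holding 10uM D-luciferin and 10uM ATP, pH 7.5, pre-dosed with compound.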
GPT2 inh – inhibitors of human GPT2 alanine aminotransferase | AID 1671188 | Potency, µM (titrated, usually from 57.7 µM), inactives show top-dose activity change, negative = inhibition, hits mostly inhibitors | Q8TD30 | Recombinant GPT2, coupled pyruvate oxidase/HRP Amplex Red fluorescence | 0.25% of 100,000 active; further: nearly all actives have a fitted effect of over 60% in size
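Fluorescence read-out: pyruvate from GPT2 turnover coupled to pyruvate oxidase, HRP and Amplex Red (0.2mM ThPP, 0.2U/mL PO and HRP, 50uM Amplex final). Substrates 250uM a-KG, 2mM L-alanine; enzyme 10ng/uL; 30 min RT.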
HEK cytotox – cytotoxic compounds in HEK 293 cells; HEK 293 viability, ATP luminescence (CellTiter-Glo), 48-72 h; Potency, µM (top dose mostly 115 µM), without a hit: at the top dose activity change, negative = cytotoxicity, hits mostly inhibitors; 6.6% of 94,000 active; further: nearly all actives have a fitted effect of over 60% in size
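250 HEK 293 cells/well; compound by pintool; incubated 48 or 72 hr at 37 degree Celsius; CellTiter-Glo added, 10 min RT, luminescence imaged.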
An asterisk follows results filed as active; [ ] = remark or other dose. Unless noted, the call rests on the fitted dose curve; in most records, active means well fitted curve in the direction sought with a large enough effect; inconclusive means small, poorly fitted or top-dose-only effect, or another doubt; inactive means no such curve, though single readings can be large; an effect the other way counts as inactive or inconclusive. On the % scale 0 is the no-effect control and ±100 the full control effect; potency means the concentration at half of the fitted maximal effect.

`O=C(NCCc1ccncc1)C1c2ccccc2C(=O)N(C2CCCCC2)C12CCCCC2` (centres undefined) gave NPR1 antag -29.7%, 3T3 cytotox inconclusive, FLuc inh inactive, GPT2 inh -9.3% and HEK cytotox 39.8µM*.
COc1ccccc1Nc1ccnc(N2CCCC(C(=O)NCc3cccc(Cl)c3)C2)n1 (centres undefined) was read as 3T3 cytotox 12.6µM*, GPT2 inh inactive and HEK cytotox inconclusive.
`CCOc1ccccc1NC(=O)Nc1cccc(-c2ccc(N3CCCC3)nn2)c1` gave NPR1 antag -23.6%, 3T3 cytotox -25.1%, FLuc inh 6.31µM*, GPT2 inh -14.6% and HEK cytotox -22.1%.
CCN1CCN(Cc2cn(-c3ccccc3F)nc2-c2cc(C)sc2C)CC1 was read as NPR1 antag -1.0%, 3T3 cytotox inconclusive, FLuc inh inconclusive, GPT2 inh inactive[11.5 µM] and HEK cytotox inconclusive.
COc1ccc(CCNC(=O)c2ccc3nnc(CC4CC4)n3c2)cc1 was read as 3T3 cytotox inconclusive, GPT2 inh 1.5% and HEK cytotox -0.9%.
COc1cccc(-c2nc3c([nH]2)CN(c2cc(C4CC4)ncn2)CC3)c1 was read as NPR1 antag inconclusive, 3T3 cytotox inconclusive, FLuc inh 25.1µM*, GPT2 inh -6.5%[11.5 µM] and HEK cytotox 35.5µM*.
Screening CC(C)c1nc2c(c(-c3ccc(O)cc3)n1)CN(Cc1ccc(F)cc1)CC2 returned NPR1 antag 2.2%, 3T3 cytotox inconclusive, FLuc inh inactive, GPT2 inh 2.5% and HEK cytotox 89.1µM*.
For O=C(Cc1ccc(F)cc1)N1CCc2nc(-c3ccc(Cl)cc3)nc(-c3ccccc3)c2C1 the results were NPR1 antag 8.4%, 3T3 cytotox inconclusive, FLuc inh inactive, GPT2 inh inactive and HEK cytotox 35.5µM*.
For CCNC(=O)N1CCCCC1c1nc(CCOCC2CCCC2)no1 (centres undefined) the results were 3T3 cytotox -8.8%, GPT2 inh inconclusive and HEK cytotox 0.9%.
COc1ccc(-c2cn3cc(C(=O)NCC4CCCCC4)nc3s2)cc1 was read as 3T3 cytotox -31.3%, GPT2 inh inactive and HEK cytotox inconclusive.
Screening CN1CCC2(C1)CN(Cc1ccccc1)c1ccc(C(=O)NCC3CC3)cc12 (centres undefined) returned NPR1 antag -2.0%[70.6 µM], 3T3 cytotox inconclusive, FLuc inh inactive, GPT2 inh 2.1%[88.5 µM] and HEK cytotox 112µM*.
Cn1cnc2cc(-c3ccccc3)cc(C(=O)NCc3cccnc3)c21 was read as NPR1 antag -4.9%[70.6 µM], 3T3 cytotox inconclusive, FLuc inh inactive, GPT2 inh inconclusive and HEK cytotox -24.3%[172 µM].
`CC(C)c1nc2c(c(-c3ccc(O)cc3)n1)CN(Cc1cccc(C(F)(F)F)c1)CC2` gave NPR1 antag -8.3%, 3T3 cytotox 22.4µM*, FLuc inh inactive, GPT2 inh inactive and HEK cytotox 31.6µM*.
`O=C(NCCCc1ccccc1)C1CN(c2ccc(Cl)cc2)C(=O)N1` (centres undefined) gave NPR1 antag 26.2%, 3T3 cytotox -16.7%, FLuc inh inactive, GPT2 inh inactive and HEK cytotox -24.3%.
COc1ccc(C(=O)N2C[C@@H]3OCC(=O)N(Cc4cccnc4)[C@@H]3C2)cc1 was read as NPR1 antag 0.2%[70.6 µM], 3T3 cytotox -11.5%[174 µM], FLuc inh inactive, GPT2 inh inactive and HEK cytotox -5.7%[172 µM].
`O=C(Nc1ccc(C(F)(F)F)cc1)N1CCCC(Cn2c(C3CC3)nc3cccnc32)C1` (centres undefined) gave NPR1 antag -18.7%, 3T3 cytotox 31.6µM*, FLuc inh inactive, GPT2 inh inactive and HEK cytotox 39.8µM*.
Screening O=C1NC(=NC2CCCC2)C2(CCCN(Cc3ccc(F)cc3)C2)N1c1cccnc1 (centres undefined) returned 3T3 cytotox 15.8µM*, GPT2 inh 4.5% and HEK cytotox -24.0%.
`CNC(=O)c1cc(-c2ccccc2F)cc2c1OCCN2Cc1cccnc1` gave NPR1 antag -28.0%[70.6 µM], 3T3 cytotox inconclusive, FLuc inh inactive, GPT2 inh -14.9%[88.5 µM] and HEK cytotox 89.1µM*.
Screening COc1ccc(CNC(=O)N2CC(Oc3cccc(-c4nc(C)no4)c3)C2)cc1 returned NPR1 antag -21.5%, 3T3 cytotox inconclusive, FLuc inh inactive, GPT2 inh inactive and HEK cytotox inconclusive.
O=C(c1ccccn1)N1CCCC(c2noc(COc3ccccc3)n2)C1 (centres undefined) was read as NPR1 antag -2.4%, 3T3 cytotox -10.4%, FLuc inh inactive, GPT2 inh 1.7% and HEK cytotox -2.1%.
`COc1cccc(CC2(CO)CCCN(c3ccc(-c4nccn4C)nn3)C2)c1` (centres undefined) gave NPR1 antag -9.7%, 3T3 cytotox inconclusive, FLuc inh inactive, GPT2 inh inactive and HEK cytotox 20µM*.
Cc1ccc(C2Cn3nnc(C(=O)N4CCC(C(=O)NC(C)c5ccc(F)cc5)CC4)c3CO2)cc1 (centres undefined) was read as NPR1 antag 4.6%, 3T3 cytotox inconclusive, FLuc inh 35.5µM*, GPT2 inh inactive and HEK cytotox inconclusive.
O=C1NCCCCCCN(C(=O)CC2CCCCC2)[C@H]2C[C@H](c3nc(Cc4ccccc4)no3)C[C@@H]12 was read as NPR1 antag -7.8%, 3T3 cytotox 35.5µM*, FLuc inh inactive, GPT2 inh 3.3% and HEK cytotox inconclusive.
CCc1nc(-c2ccc(OC3CCN(C(=O)Cc4ccccc4F)C3)cc2)no1 (centres undefined) was read as 3T3 cytotox inconclusive, GPT2 inh -5.1% and HEK cytotox inconclusive.
Screening Cc1cc(C)cc(-c2ccc(CN3CCCC3C(=O)NCC(F)(F)F)cc2)c1 (centres undefined) returned 3T3 cytotox inconclusive, GPT2 inh inactive and HEK cytotox inconclusive.
COc1cccc(-c2cc(C3CCN(C(=O)c4ccc(Cl)cc4)CC3)[nH]n2)c1 was read as NPR1 antag inconclusive, 3T3 cytotox inconclusive, FLuc inh inactive, GPT2 inh inactive and HEK cytotox 44.7µM*.
For CC(C)CN1C(=O)c2cccn2CC1CNC(=O)c1ccc2ccccc2n1 (centres undefined) the results were NPR1 antag -6.1%, 3T3 cytotox inconclusive, FLuc inh inconclusive, GPT2 inh inactive and HEK cytotox inconclusive.
